Experimental data as given in PubChem BioAssay (NCATS).
Inconclusive results are not listed. Calls of active or inactive are those of the source. The call rests on the fitted dose curve; in most records, active means well fitted inhibition curve with a large enough effect; inconclusive means small, poorly fitted or top-dose-only effect; inactive means no such curve, though single readings can be large or run the other way. Bridge positions count the residues as written; N and C are the ends. Square brackets hold non-standard residues; d marks the D form. Side chains are listed from the residue outwards. Peptide text beside a SMILES is read from it. * marks the point of attachment. ξ: configuration not given here. Phg(4-OMe) = COc1ccc([C@H](N)C(=O)O)cc1; d(aIle) = CC[C@H](C)[C@@H](N)C(=O)O; d(aThr) = C[C@@H](O)[C@@H](N)C(=O)O; NMeF = CN[C@@H](Cc1ccccc1)C(=O)O; Isobutyryl = CC(C)C(=O)*; ξL = CC(C)CC(N)C(=O)O

test: Secretion counterscreen for inhibitors of the SERCaMP assay screened against the NCATS CANVASS Library (AID 1347390); settings: SH-SY5Y constitutive GLuc secretion, luminescence, 20 h; series mostly up to 76.6 µM; activity change, negative = inhibition: at the top concentration;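 further: light from luciferase secreted into medium read as a measure of general secretion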
Excerpt: Natural products and their derivatives continue to be wellsprings of nascent therapeutic potential. However, many laboratories have limited resources for biological evaluation, leaving their previously isolated or synthesized compounds largely or completely untested. To address this issue, the Canvass library of natural products was assembled (https://tripod.nih.gov/canvass), in collaboration with academic and industry researchers, for quantitative high-throughput screening (qHTS) across a diverse set of cell-based and biochemical assays. The pure (>85% purity by liquid chromatography/mass spectrometry [LC/MS]) Canvass library of 346 natural products were submitted by 45 academic laboratories and companies around the world. We collected pure natural products to circumvent deconvolution and structure elucidation due to time and resource limitations. The library was formatted into 1536-well plates and evaluated in 50 qHTS (in an 11-pnt concentration series) bioassays with broad scope of disease-relevant mechanisms. The resulting data set from 50 different assays was then systematically analyzed to identify overall trends and specific natural products with interesting biological activities. Reported herein are the results of each individual qHTS and their corresponding assay protocol. Compounds that interfere with the secretory pathway can show activity in the SERCaMP assay. This type of false positive is identified using a constitutively secreted GLuc reporter. National Center for Advancing Translational Sciences (NCAwsTS), Rockville, MD National Institute of Health (NIH), Bethesda, Maryland
SERCaMP secretion assay protocol: 1. In a white-solid bottom 1536-well tissue culture plate (Corning 7494), 5 uL of SH-SY5Y-GLuc STOP cells were dispensed using a Multidrop Combi (Thermo Fisher Scientific) at a final concentration of 1000 cells / well. 2. The assay plates were incubated for 4 hours at 37C, 5% CO2, 95% humidity to acclimate and attach. 3. […] of compounds (in DMSO; columns 5-48), and positive control Brefeldin A (1 mM; 1:2 dilution; 16-points; n = 2; column 2, rows 1-32) were pin transferred into the assay plates using the Kalypsis pin tool (Wako USA) equipped with a 1536-well pin heads. This yields a final concentration range of 0.0001 - 4.6 uM for the Brefeldin A and 0.001 - 77 uM for the compounds. 4. The assay plates were incubated for 20 hours at 37C, 5% CO2, 95% humidity. 5. After incubation, 1 uL of (7x) substrate Coelenterazine (diluted 1:200 in Pierce Glow Assay buffer) was dispensed into columns 1 - 48, rows 1 - 32. 6. The plates were centrifuged for 5 seconds at 1000 rpm. 7. Luminescence signal was obtained via the ViewLux plate reader (Perkin Elmer) using the clear emission filter and 1x binning, 5 seconds exposure settings.
On the % scale 0 is the no-effect control and ±100 the full control effect; potency means the concentration at half of the fitted maximal effect.

Compound	activity change, negative = inhibition	Potency
CCCc1c2c([nH]c(=O)c1C)C(=O)c1[nH]c(=O)c(C)c(CCC)c1C2=O	61.7% (inactive)	–
COc1cc2oc3ccccc3c(=O)c2cc1OC	-13.1% [at 152 µM] (inactive)	–
C=CC(CCCCC)C1C(=O)NC(=O)C1C(=O)C1C2C(C)CC(C(=O)O)CC2CC1(O)C(=O)/C=C/C (stereo not given)	16.5% (inactive)	–
C/C(=C\[C@H](C)C(=O)CCCC1CC(=O)NC(=O)C1)[C@@H]1OC(=O)/C=C/CC/C=C/[C@H](O)[C@@H](O)[C@@H]1C	–	2.72 µM (active)
C=C(C)CC[C@H](Cc1c(O)cc(O)c2c1O[C@H](c1ccc(O)cc1)CC2=O)C(=C)C	3.45% (inactive)	–
CC(C)[C@@H]1CC(=O)c2coc3c2[C@H]1C[C@@H](C)C3=O	-30% (inactive)	–
CC(C)=CC[C@H]1C[C@@]2(CC=C(C)C)C(=O)[C@](CC=C(C)C)(C(=O)C(C(=O)c3ccccc3)=C2O)C1(C)C	-19% (inactive)	–
C=CC(CCCCC)C1C(=O)NC(=O)C1C(=O)C1C(/C=C/C)C=CC2CC(C(=O)O)CC(C)C21 (stereo not given)	5.24% (inactive)	–
O=c1cc(-c2ccc(O)c(O)c2)oc2cc(O[C@@H]3O[C@H](CO)[C@@H](O)[C@H](O)[C@H]3O)cc(O)c12	3.5% (inactive)	–
Cc1cc(C)c(O)c(C(=O)CC2CC(=O)NC(=O)C2)c1	–	6.09 µM (active)
C=C[C@@]1(C)CC[C@@H]([C@H](C)C(=O)/C=C/C(C)(C)O)O1	48.5% (inactive)	–
O=C1CC(c2ccc(O)cc2)Oc2cc(O)ccc21 (stereo not given)	-8.52% (inactive)	–
C/C=C/c1cc2c(c(=O)o1)C(=O)[C@@H](O)[C@H](C)O2	–	34.3 µM (active)
C[C@@]1(CCC(=O)Nc2c(O)ccc(C(=O)O)c2O)C(=O)C=C[C@]23C[C@H]4C[C@H](O[C@@]4(C)C2)C31 (stereo not given in full)	15.1% (inactive)	–
COC(=O)C1=C[C@]23C[C@@H](C)CC[C@@H]2[C@@]2(C)CC[C@@H](C(C)C)[C@@](O)(O3)[C@@H]12	-4.32% (inactive)	–
O=C(OC[C@H]1O[C@@H](OC(=O)c2cc(O)c(O)c(O)c2)[C@H](OC(=O)c2cc(O)c(O)c(O)c2)[C@@H](OC(=O)c2cc(O)c(O)c(O)c2)[C@@H]1OC(=O)c1cc(O)c(O)c(O)c1)c1cc(O)c(O)c(O)c1	21% (inactive)	–
CC[C@@H](C)[C@H]1NC(=O)C(CC(C)C)NC(=O)[C@@H](CC(C)C)NC(=O)[C@H](Cc2c[nH]c3ccccc23)NC(=O)CNC(=O)[C@@H](CC(N)=O)NC1=O (stereo partly drawn) (cyclo(GW[dL][ξL][dI][dN]))	-28.7% (inactive)	–
C=C1C(=O)O[C@H]2[C@H]1CCC(C)=C1CC[C@@](C)(O)[C@@H]12	–	34.3 µM (active)
CC(=O)O[C@H]1c2ccccc2-c2c3c(cc4c2[C@@H]1N(C(C)=O)CC4)OCO3	-8.97% (inactive)	–
COc1cc(/C=C/C(=O)OC[C@@H](Cc2ccc(O)c(OC)c2)[C@@H](COC(=O)/C=C/c2ccc(O)c(OC)c2)Cc2ccc(O)c(OC)c2)ccc1O	–	38.4 µM (active)

Compound	activity change, negative = inhibition	Potency
C[C@H](CCC(O)C(C)(O)CO)[C@@]1(O)CC[C@@]2(C)C3=C(CC[C@@]21C)[C@@]1(C)CCC(OC(=O)CCC(=O)O)C(C)(C)[C@@H]1CC3 (stereo not given in full)	19.4% (inactive)	–
COc1cc(C2C3=C(Cc4cc5c(cc42)OCO5)C(=O)OC3)cc(OC)c1OC (stereo not given)	-4.51% (inactive)	–
O=C1CCC(=O)N(O)CCCCCNC(=O)CCC(=O)N(O)CCCCCNC(=O)CCC(=O)N(O)CCCCCN1	30.1% (inactive)	–
COC(=O)c1cccc2oc(-c3cccc4oc(-c5c(C)cccc5O)nc34)nc12	18.7% (inactive)	–
CN1CC[C@@]2([C@@]34CCN(C)[C@@H]3Nc3ccccc34)c3ccccc3N[C@@H]12	-15.2% (inactive)	–
C/C=C/[C@H]1[C@H]2C(=O)c3c(O)c(C)c(O)c(C)c3[C@]1(C(=O)O)C(=O)C=C2C	5.35% (inactive)	–
COc1cc(C2OCC3C(c4ccc(O)c(OC)c4)OCC23)ccc1O (stereo not given)	27.5% [at 15.3 µM] (inactive)	–
C[C@@]12CCC[C@@](C)(C(=O)OP(=O)(O)OC[C@H]3O[C@@H](n4cnc5c(N)ncnc54)[C@H](O)[C@@H]3O)[C@H]1C[C@@H](O)[C@@]13C[C@@H](CC[C@@H]21)[C@](C)(O)C3	27.5% (inactive)	–
O=Cc1ccc2n1C[C@]1(OC2)O[C@H](CO)[C@@H](O)[C@@H]1O	1.15% (inactive)	–
CO[C@@H]1[C@H](O)[C@@H](C)O[C@@H](OC[C@@H]2C(C)OC(=O)/C=C/[C@H](C)C(O[C@@H]3O[C@H](C)CC4(OC(=O)O[C@@H]4C)C3O)[C@@H](C)CC(C)C(=O)/C=C/[C@H]3OC23)[C@@H]1OC (stereo not given in full)	-83.1% (inactive)	–
COc1cc([C@@H]2c3cc4c(cc3C[C@@]3(O[C@@H]5O[C@H](CO)[C@@H](O)[C@H](O)[C@H]5O)COC(=O)[C@H]23)OCO4)cc(OC)c1OC	27.1% (inactive)	–
C/C(=C\[C@H](C)C(=O)C[C@H](O)CC1CC(=O)NC(=O)C1)[C@@H]1OC(=O)CCCC/C=C/[C@@H](O)C[C@@H]1C	–	9.65 µM (active)
CC[C@H](C)[C@H]1NC(=O)[C@@H](NC(=O)C(C)C)[C@@H](C)OC(=O)[C@H](COC(=O)CNC(C)=O)NC(=O)[C@@H]([C@@H](C)O)NC(=O)[C@H](Cc2ccccc2)N(C)C(=O)[C@H](c2ccc(OC)cc2)NC1=O (Isobutyryl-T[d(aIle)][Phg(4-OMe)][NMeF][d(aThr)]S([Gly-Ac]); ester 1-C)	-33.1% (inactive)	–
COC1C(C)OC(OCC23C[C@@H]4[C@H](C)CC[C@H]4C4(C=O)CC2C=C(C(C)C)C34C(=O)O)[C@@H](O)[C@H]1O (stereo not given in full)	-13.4% (inactive)	–
C=CC(C)(C)C(=O)[C@@H](C)[C@@H]1CC[C@@](C)(C=C)O1	-18% (inactive)	–
COC(=O)[C@@]1(C)CCC[C@]2(C)c3cc(OC)ccc3CC[C@@H]12	-3.3% (inactive)	–
CCC(=O)N[C@@H](C[C@H](C)C(Cl)(Cl)Cl)C(=O)N1C(=O)C=C(OC)[C@@H]1C[C@H](C)CCl	-11.3% (inactive)	–
CN1C(=O)C(=O)N2C(=C[C@]3(c4c[nH]c5ccccc45)c4ccccc4N[C@H]23)C1=O	-13.9% (inactive)	–
CC(C)=CCC[C@]1(C)[C@H]2CC(=O)[C@@]3(CO3)[C@@H]1C2	-14.8% (inactive)	–
C=C1CC[C@@H](Br)C(C)(C)[C@]12CC=C(C)C(=O)C2	-10.2% (inactive)	–
